# According to publication PMC7862700, “An all-to-all approach to the identification of sequence-specific readers for epigenetic DNA modifications on cytosine”:
# Key:
# Assay in all cases: DAPPL (digital affinity profiling via proximity ligation, sequencing); 10 mM Tris-HCl pH 7.5, 50 mM NaCl, 1 mM DTT, 4% glycerol, room temperature, 30 min; GST-TFs on glutathione beads, 16-mer random dsDNA library, 0.1% formaldehyde crosslink after washing; high values mean tight binding
# FEV = target: T1, FEV (Homo sapiens, UniProt Q99581 1-238); conditions: protein: recombinant; tags: N-terminal GST; dsDNA, one strand shown
# T1 sequence: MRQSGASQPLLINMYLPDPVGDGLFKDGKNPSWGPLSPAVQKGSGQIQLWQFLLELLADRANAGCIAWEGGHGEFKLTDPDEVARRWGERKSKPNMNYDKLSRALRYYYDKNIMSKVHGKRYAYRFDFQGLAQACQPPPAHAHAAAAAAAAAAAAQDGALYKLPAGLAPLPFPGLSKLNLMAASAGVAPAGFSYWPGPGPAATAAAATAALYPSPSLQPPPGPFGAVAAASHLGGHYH
# Outline: (§1)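 Binding signal is each hexamer's read frequency for a factor divided by its frequency in the tag-only sample. The factors were GST-fused human transcription factors from yeast, captured on glutathione beads, DNA-barcoded and pooled with that sample. Pools were incubated with 200 nmole of a random double-stranded 16-mer DNA library in Tris/NaCl/DTT/glycerol buffer at room temperature for 30 min, then washed, crosslinked with 0.1% formaldehyde, proximity-ligated with BsaI/T4 ligase (1 h, 37 °C), PCR-amplified and sequenced on an Illumina NextSeq500.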
# ETV5 = ETV5 (Homo sapiens, UniProt P41161 1-510); conditions: protein: recombinant; tags: N-terminal GST; dsDNA, one strand shown
# Chain of ETV5 (P41161 whole entry): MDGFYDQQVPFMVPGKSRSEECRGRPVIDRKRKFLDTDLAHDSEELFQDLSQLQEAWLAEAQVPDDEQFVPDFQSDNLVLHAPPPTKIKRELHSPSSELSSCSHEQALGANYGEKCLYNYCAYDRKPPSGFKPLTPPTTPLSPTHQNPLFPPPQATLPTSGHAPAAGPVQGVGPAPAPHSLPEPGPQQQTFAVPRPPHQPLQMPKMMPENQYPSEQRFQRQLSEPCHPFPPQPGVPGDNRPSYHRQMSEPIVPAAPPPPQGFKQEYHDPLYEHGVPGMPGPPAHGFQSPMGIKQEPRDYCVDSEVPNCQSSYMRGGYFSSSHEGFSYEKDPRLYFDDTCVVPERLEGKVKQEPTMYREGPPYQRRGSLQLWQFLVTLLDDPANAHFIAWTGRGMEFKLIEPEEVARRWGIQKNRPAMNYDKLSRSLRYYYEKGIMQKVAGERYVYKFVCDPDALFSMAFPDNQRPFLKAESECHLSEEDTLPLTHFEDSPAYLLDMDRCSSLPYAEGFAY
# Outline: as §1
# HSF1 = HSF1 (Homo sapiens, UniProt Q00613 1-529); conditions: protein: recombinant; tags: N-terminal GST; chain copies: 3; dsDNA, one strand shown
# Chain of HSF1 (Q00613 whole entry): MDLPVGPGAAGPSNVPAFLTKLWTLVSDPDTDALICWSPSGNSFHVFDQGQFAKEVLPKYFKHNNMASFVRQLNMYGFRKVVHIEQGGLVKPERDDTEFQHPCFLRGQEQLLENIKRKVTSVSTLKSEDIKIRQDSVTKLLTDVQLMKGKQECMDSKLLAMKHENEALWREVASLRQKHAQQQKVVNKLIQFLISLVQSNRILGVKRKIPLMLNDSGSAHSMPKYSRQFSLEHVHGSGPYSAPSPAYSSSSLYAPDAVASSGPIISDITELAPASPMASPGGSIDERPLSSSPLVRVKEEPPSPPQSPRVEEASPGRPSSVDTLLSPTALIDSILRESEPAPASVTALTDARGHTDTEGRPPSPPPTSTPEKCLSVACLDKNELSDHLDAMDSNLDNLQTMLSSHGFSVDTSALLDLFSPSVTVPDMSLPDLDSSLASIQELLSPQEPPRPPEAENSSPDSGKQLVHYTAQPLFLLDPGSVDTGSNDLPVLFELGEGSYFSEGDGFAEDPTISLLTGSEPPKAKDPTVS
# Outline: as §1
# SPIC = target: T2, SPIC (Homo sapiens, UniProt Q8N5J4 1-248); conditions: protein: recombinant; tags: N-terminal GST; dsDNA, one strand shown
# T2 sequence: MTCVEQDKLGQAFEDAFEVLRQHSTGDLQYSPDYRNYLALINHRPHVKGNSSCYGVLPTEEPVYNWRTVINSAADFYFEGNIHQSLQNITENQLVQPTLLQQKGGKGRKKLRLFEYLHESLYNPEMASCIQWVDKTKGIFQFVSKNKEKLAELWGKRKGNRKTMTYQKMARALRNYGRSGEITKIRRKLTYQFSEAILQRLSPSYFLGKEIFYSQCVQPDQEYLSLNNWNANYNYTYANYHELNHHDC
# Outline: as §1
# ELF4 = ELF4 (Homo sapiens, UniProt Q99607 1-663); conditions: protein: recombinant; tags: N-terminal GST; dsDNA, one strand shown
# Chain of ELF4 (Q99607 whole entry): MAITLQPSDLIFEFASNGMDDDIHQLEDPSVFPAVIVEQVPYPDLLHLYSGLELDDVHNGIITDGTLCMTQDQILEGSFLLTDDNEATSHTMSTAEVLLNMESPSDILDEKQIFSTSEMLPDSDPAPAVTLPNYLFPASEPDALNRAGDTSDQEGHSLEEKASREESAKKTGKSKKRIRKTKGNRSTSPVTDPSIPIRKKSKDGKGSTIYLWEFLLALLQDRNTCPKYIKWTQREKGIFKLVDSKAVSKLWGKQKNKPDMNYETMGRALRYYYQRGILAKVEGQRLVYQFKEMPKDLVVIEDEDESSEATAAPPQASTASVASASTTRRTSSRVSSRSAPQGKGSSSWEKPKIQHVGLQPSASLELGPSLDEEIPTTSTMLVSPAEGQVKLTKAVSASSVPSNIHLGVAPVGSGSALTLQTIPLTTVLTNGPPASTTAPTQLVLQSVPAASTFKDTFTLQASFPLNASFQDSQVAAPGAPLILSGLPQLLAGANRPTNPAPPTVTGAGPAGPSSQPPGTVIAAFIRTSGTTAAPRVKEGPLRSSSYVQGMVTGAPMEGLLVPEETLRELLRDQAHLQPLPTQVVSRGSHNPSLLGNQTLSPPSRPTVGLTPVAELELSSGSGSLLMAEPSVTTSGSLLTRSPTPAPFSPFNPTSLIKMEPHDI
# Outline: as §1
# ELK4 = target: T3, ELK4 (Homo sapiens, UniProt P28324-2 1-405); conditions: protein: recombinant; tags: N-terminal GST; dsDNA, one strand shown
# T3 sequence: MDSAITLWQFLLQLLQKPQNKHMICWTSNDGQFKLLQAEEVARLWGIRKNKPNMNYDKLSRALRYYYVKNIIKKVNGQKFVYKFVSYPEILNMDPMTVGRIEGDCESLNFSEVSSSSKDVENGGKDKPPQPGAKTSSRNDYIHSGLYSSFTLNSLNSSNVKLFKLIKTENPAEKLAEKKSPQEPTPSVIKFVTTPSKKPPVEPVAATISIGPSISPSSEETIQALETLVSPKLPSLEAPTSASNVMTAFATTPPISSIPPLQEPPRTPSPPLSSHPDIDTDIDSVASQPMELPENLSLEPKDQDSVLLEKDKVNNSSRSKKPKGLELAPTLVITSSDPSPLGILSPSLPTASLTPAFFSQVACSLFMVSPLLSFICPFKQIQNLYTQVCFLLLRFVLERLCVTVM
# Outline: as §1
# ETV2 = target: T4, ETV2 (Homo sapiens, UniProt O00321 1-342); conditions: protein: recombinant; tags: N-terminal GST; dsDNA, one strand shown
# T4 sequence: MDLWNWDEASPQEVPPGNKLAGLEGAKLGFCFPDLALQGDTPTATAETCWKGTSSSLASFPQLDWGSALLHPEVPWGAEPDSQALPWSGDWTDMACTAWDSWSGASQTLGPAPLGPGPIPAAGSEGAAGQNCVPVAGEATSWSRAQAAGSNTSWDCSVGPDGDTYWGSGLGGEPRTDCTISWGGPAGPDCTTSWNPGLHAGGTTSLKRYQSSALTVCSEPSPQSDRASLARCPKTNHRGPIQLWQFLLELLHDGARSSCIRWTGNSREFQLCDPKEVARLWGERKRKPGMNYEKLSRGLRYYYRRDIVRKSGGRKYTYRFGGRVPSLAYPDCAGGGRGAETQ
# Outline: as §1
# ELF3 = target: T5, ELF3 (Homo sapiens, UniProt P78545 1-371); conditions: protein: recombinant; tags: N-terminal GST; dsDNA, one strand shown
# T5 sequence: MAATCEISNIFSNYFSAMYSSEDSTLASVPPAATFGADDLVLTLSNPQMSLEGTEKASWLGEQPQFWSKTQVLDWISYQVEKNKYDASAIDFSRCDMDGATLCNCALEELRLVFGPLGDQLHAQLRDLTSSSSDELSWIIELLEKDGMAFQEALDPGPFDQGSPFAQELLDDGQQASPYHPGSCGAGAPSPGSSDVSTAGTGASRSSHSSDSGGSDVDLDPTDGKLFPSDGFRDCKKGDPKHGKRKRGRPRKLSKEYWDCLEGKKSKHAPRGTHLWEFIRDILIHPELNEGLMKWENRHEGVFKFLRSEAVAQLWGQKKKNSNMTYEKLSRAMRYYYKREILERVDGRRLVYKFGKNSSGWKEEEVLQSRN
# Outline: as §1
# CRX = CRX (Homo sapiens, UniProt O43186 1-299); conditions: protein: recombinant; tags: N-terminal GST; dsDNA, one strand shown
# Chain of CRX (O43186 whole entry): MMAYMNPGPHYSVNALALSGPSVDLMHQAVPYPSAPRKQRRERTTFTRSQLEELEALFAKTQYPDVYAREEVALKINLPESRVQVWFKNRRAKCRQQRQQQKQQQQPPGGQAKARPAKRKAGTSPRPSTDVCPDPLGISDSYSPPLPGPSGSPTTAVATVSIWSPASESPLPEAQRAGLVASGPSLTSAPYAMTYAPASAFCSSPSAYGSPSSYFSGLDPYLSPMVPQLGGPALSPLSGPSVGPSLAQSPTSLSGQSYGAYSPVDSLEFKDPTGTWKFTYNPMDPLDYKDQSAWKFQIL
# Outline: as §1
# ETV1 = ETV1 (Homo sapiens, UniProt P50549 1-477); conditions: protein: recombinant; tags: N-terminal GST; dsDNA, one strand shown
# Chain of ETV1 (P50549 whole entry): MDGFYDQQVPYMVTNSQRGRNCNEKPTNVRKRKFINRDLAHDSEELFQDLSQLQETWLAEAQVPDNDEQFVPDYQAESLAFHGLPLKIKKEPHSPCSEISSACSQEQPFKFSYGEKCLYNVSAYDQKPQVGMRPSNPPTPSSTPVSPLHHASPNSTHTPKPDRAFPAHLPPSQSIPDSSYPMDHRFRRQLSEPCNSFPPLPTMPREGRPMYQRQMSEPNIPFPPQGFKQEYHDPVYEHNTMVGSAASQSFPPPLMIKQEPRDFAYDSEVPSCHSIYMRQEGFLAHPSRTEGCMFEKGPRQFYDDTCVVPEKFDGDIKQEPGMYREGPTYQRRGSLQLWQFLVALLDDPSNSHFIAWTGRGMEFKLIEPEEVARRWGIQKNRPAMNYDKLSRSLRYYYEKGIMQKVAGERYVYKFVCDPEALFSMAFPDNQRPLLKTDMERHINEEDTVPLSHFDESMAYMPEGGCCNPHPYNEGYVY
# Outline: as §1
# ERF = target: T6, ERF (Homo sapiens, UniProt P50548 1-548); conditions: protein: recombinant; tags: N-terminal GST; dsDNA, one strand shown
# T6 sequence: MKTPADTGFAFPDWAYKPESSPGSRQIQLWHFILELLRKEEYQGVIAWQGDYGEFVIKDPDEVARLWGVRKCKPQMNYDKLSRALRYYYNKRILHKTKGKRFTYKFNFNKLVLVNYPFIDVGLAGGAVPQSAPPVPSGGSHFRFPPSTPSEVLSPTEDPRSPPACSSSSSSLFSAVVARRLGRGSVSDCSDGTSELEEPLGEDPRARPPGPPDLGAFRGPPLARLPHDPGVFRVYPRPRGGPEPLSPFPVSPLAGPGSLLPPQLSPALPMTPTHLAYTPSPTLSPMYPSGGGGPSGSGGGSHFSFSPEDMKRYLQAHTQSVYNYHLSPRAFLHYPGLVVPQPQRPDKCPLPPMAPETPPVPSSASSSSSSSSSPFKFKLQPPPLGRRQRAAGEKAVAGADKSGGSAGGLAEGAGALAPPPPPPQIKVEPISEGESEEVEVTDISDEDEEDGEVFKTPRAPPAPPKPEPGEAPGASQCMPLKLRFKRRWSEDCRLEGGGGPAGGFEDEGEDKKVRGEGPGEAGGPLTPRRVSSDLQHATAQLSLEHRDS
# Outline: as §1
# ETV3L = target: T7, ETV3L (Homo sapiens, UniProt Q6ZN32 1-361); conditions: protein: recombinant; tags: N-terminal GST; dsDNA, one strand shown
# T7 sequence: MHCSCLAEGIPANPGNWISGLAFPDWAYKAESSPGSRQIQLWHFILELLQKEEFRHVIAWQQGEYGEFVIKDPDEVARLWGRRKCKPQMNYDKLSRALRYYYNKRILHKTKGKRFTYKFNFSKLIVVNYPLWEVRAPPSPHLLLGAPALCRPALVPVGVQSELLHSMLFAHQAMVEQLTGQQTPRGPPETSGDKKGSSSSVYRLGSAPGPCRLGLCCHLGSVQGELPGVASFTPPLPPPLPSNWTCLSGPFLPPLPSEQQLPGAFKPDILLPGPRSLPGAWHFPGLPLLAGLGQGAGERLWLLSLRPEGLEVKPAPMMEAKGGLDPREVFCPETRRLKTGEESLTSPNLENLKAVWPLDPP
# Outline: as §1
# ETS2 = target: T8, ETS2 (Homo sapiens, UniProt P15036 1-469); conditions: protein: recombinant; tags: N-terminal GST; dsDNA, one strand shown
# T8 sequence: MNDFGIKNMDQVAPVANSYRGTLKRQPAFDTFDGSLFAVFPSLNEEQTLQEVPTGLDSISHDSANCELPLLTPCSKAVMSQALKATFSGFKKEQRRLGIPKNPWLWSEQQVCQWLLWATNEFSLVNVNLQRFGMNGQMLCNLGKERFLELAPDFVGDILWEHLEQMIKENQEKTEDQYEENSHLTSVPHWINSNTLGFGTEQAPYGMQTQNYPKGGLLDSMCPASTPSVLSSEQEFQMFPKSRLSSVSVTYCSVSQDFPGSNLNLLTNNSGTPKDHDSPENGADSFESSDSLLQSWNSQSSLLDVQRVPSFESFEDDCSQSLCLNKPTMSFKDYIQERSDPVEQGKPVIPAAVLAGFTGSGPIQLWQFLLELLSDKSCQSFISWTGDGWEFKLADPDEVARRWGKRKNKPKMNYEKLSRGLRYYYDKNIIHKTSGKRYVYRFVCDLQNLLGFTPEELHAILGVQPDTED
# Outline: as §1
# SPDEF = target: T9, SPDEF (Homo sapiens, UniProt O95238 1-335); conditions: protein: recombinant; tags: N-terminal GST; dsDNA, one strand shown
# T9 sequence: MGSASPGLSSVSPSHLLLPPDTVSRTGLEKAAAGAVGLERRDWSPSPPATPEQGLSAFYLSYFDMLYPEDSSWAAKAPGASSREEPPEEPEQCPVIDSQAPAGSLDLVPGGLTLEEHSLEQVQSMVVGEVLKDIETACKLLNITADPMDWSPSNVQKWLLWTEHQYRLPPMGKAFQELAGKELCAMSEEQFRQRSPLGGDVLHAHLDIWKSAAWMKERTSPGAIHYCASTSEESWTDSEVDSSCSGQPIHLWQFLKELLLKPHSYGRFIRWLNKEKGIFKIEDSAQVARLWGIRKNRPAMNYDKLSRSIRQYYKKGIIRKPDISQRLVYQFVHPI
# Outline: as §1
# ETV7 = target: T10, ETV7 (Homo sapiens, UniProt Q9Y603 1-341); conditions: protein: recombinant; tags: N-terminal GST; dsDNA, one strand shown
# T10 sequence: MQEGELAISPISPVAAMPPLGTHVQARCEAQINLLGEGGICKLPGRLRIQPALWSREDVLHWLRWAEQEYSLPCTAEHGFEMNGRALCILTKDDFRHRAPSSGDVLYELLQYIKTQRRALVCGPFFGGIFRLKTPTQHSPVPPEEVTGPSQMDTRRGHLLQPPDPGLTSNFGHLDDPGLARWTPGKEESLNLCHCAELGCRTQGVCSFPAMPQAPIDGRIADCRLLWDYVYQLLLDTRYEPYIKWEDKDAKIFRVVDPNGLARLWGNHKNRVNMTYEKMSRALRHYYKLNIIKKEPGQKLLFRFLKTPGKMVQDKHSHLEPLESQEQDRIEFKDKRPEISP
# Outline: as §1
# ELF5 = target: T11, ELF5 (Homo sapiens, UniProt Q9UKW6-2 1-255); conditions: protein: recombinant; tags: N-terminal GST; dsDNA, one strand shown
# T11 sequence: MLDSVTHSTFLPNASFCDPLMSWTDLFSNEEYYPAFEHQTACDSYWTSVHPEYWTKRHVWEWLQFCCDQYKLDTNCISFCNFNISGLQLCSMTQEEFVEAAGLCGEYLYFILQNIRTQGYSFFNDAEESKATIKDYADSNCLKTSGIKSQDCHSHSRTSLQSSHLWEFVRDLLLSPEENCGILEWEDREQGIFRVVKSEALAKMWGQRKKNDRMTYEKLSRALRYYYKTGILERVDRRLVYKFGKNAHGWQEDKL
# Outline: as §1
# ETV3 = target: T12, ETV3 (Homo sapiens, UniProt P41162-2 1-143); conditions: protein: recombinant; tags: N-terminal GST; dsDNA, one strand shown
# T12 sequence: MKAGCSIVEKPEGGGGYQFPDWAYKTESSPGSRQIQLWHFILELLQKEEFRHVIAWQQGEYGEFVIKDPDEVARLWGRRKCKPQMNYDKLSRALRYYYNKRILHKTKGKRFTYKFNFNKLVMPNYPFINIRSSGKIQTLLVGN
# Outline: as §1
# ETV6 = ETV6 (Homo sapiens, UniProt P41212 1-452); conditions: protein: recombinant; tags: N-terminal GST; dsDNA, one strand shown
# Chain of ETV6 (P41212 whole entry): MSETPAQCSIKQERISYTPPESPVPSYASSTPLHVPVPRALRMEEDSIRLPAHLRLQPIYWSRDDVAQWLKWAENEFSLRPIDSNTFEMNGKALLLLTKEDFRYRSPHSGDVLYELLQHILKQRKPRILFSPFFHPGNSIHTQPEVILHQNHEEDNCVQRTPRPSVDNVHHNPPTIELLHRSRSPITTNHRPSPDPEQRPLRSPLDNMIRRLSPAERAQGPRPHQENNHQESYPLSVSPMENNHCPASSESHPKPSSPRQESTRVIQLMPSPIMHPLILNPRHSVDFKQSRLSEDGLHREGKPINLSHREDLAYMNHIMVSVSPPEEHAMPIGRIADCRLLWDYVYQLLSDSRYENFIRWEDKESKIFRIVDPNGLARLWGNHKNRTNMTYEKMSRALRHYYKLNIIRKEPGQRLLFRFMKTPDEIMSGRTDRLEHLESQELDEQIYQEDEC
# Outline: as §1
sequence,measurement,setting,value
GGCCTA,binding signal,FEV,"1.19 fold enrichment (6-mer frequency, TF over GST control)"
same,binding signal,ETV5,"1.22 fold enrichment (6-mer frequency, TF over GST control)"
same,binding signal,HSF1,"1.33 fold enrichment (6-mer frequency, TF over GST control)"
same,binding signal,SPIC,"1.1 fold enrichment (6-mer frequency, TF over GST control)"
same,binding signal,ELF4,"1.25 fold enrichment (6-mer frequency, TF over GST control)"
same,binding signal,ELK4,"1.25 fold enrichment (6-mer frequency, TF over GST control)"
same,binding signal,ETV2,"1.14 fold enrichment (6-mer frequency, TF over GST control)"
same,binding signal,ELF3,"1.22 fold enrichment (6-mer frequency, TF over GST control)"
same,binding signal,CRX,"1.39 fold enrichment (6-mer frequency, TF over GST control)"
same,binding signal,ETV1,"1.2 fold enrichment (6-mer frequency, TF over GST control)"
same,binding signal,ERF,"1.19 fold enrichment (6-mer frequency, TF over GST control)"
same,binding signal,ETV3L,"1.15 fold enrichment (6-mer frequency, TF over GST control)"
same,binding signal,ETS2,"1.19 fold enrichment (6-mer frequency, TF over GST control)"
same,binding signal,SPDEF,"1.29 fold enrichment (6-mer frequency, TF over GST control)"
same,binding signal,ETV7,"1.26 fold enrichment (6-mer frequency, TF over GST control)"
same,binding signal,ELF5,"1.13 fold enrichment (6-mer frequency, TF over GST control)"
same,binding signal,ETV3,"1.3 fold enrichment (6-mer frequency, TF over GST control)"
same,binding signal,ETV6,"1.17 fold enrichment (6-mer frequency, TF over GST control)"
